We go through seven compounds from PubChem BioAssay (Tox21).

Experiment [1] addresses Estrogen receptor (Homo sapiens) (UniProt P03372). In words: qHTS assay to identify small molecule antagonists of the estrogen receptor alpha (ER-alpha) signaling pathway using the BG1 cell line in the presence of 0.1 nM 17-beta-estradiol (AID 1259244). Further: nearly all actives have a fitted effect of over 50% in size. Further: potency means the concentration at half of the fitted maximal effect. The method, boiled down: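 Compounds were tested against 0.1 nM (final) 17beta-estradiol in VM7Luc4E2 cells, which express full-length ER-alpha and an ERE-luciferase reporter; luminescence was recorded following 22 h exposure.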

A short description of experiment [2]: qHTS assay to identify small molecule phospholipidosis (PLD) inducers (AID 1259344; active means well fitted curve in the direction sought with a large enough effect; an effect the other way counts as inactive or inconclusive). The method, boiled down:
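Cells (HepG2, 900 per well) attach for 4 h, receive LipidTOX Red and compound together, incubate 24 h at 37 C, are fixed 30 min with paraformaldehyde/Hoechst, then imaged at one site per well.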

The nature of experiment [3]: qHTS assay to identify small molecule HDAC inhibitors (AID 1259364). Further: potency means the concentration at half of the fitted maximal effect.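 Further: wild-type HCT-116 cells with endogenous class I/II HDAC activity; nearly all actives have a fitted effect of over 45% in size.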 The method, boiled down:
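Screening used wild-type human colon HCT-116 cells incubated overnight, dosed with compounds for 2 hours, and assayed with a homogeneous luminogenic HDAC I/II reagent for 30 minutes at room temperature.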
In general terms: qHTS replaces the single test concentration by a dilution series.

Experiment [4] can be described thus: qHTS assay to identify small molecule HDAC inhibitors - cell viability counter screen (AID 1259365). Further: series mostly up to about 92 µM; nearly all actives have a fitted effect of over 50% in size. The method, boiled down:
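Cytotoxicity was gauged in wild-type HCT-116 cells after a brief 2hr treatment with DMSO-dissolved compounds at 37C and 5% CO2, using CellTiter-Glo luminescence developed for 30min at room temperature.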

Experiment [5] is described as follows: qHTS assay to identify small molecule agonists of the sonic hedgehog signaling (Shh) pathway - cell viability counter screen (AID 1259366). Further: nearly all actives have a fitted effect of over 50% in size. Further: potency means the concentration at half of the fitted maximal effect. The method, boiled down:
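Stable Gli1-Luc NIH/3T3 clone, 2,000 cells/well. Compound exposure 24hr at 37C. Read-out: CellTiter-Fluor fluorescence.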

The nature of experiment [6]: qHTS assay to identify small molecule antagonists of the sonic hedgehog signaling (Shh) pathway - cell viability counter screen (AID 1259367). Further: nearly all actives have a fitted effect of over 55% in size. Further: potency means the concentration at half of the fitted maximal effect. The method, boiled down: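 Cytotoxicity was assessed in parallel with Shh reporter activity by measuring live-cell protease fluorescence (CellTiter-Fluor) in NIH/3T3 cells stably carrying Gli1-Luc, treated with compound under conditioned medium stimulation for 23 hr plus 1 hr reagent incubation.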

Experiment [7] is described as follows: qHTS assay to identify small molecule agonists of the sonic hedgehog signaling (Shh) pathway (AID 1259368; calls by dose curve;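 further: NIH/3T3-derived 3T3Gli1-Luc cells carrying a stable Gli1-driven firefly luciferase reporter; series mostly up to about 92 µM; nearly all actives have a fitted effect of over 15% in size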). The method, boiled down: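 Hedgehog pathway agonism scored by increased firefly luciferase luminescence in 3T3Gli1-Luc cells treated 24 hr at 37 C; detection used a 30 min room-temperature reagent incubation.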
Experiment [8] can be described thus: qHTS assay to identify small molecule antagonists of the sonic hedgehog signaling (Shh) pathway (AID 1259369; calls by dose curve; further: nearly all actives have a fitted effect of over 45% in size; further: potency means the concentration at half of the fitted maximal effect). The method, boiled down:
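NIH/3T3 stable Gli1-Luc clone, 2,000 cells/well, 4hr settle; cpd + conditioned medium 24hr; Luc reagent 30min RT; luminescence.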

A short description of experiment [9]: qHTS assay to identify small molecule agonists of the androgen receptor (AR) signaling pathway in the presence of an antagonist - cell viability counter screen (AID 1259379). Further: nearly all actives have a fitted effect of over 25% in size. Further: potency means the concentration at half of the fitted maximal effect. The method in brief:
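MDA-kb2 viability measured by CellTiter-Fluor fluorescence in the same wells as the luciferase signal; nilutamide 3.0uM final; 15-point compound titration; 16 hr at 37C.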

The nature of experiment [10]: qHTS assay to identify small molecule agonists of the estrogen receptor beta (ER-beta) signaling pathway - cell viability counter screen (AID 1259380). Further: nearly all actives have a fitted effect of over 30% in size. Further: potency means the concentration at half of the fitted maximal effect. The method, boiled down: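 Measured: luminescence from CellTiter-Glo after 30 min at room temperature, added to wells already read for the LiveBLAzer FRET reporter (2 hr substrate); ER-beta-UAS-bla HEK293T cells had 16 hr compound treatment at 37C, 5% CO2.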

Experiment [11] is described as follows: qHTS assay to identify small molecule antagonists of the estrogen receptor beta (ER-beta) signaling pathway - cell viability counter screen (AID 1259382). Further: nearly all actives have a fitted effect of over 55% in size. Further: potency means the concentration at half of the fitted maximal effect. The method in brief: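 Readout: luminescence, CellTiter-Glo, same wells as bla assay. System: ER-beta-UAS-bla GripTite HEK293T, 2% charcoal-stripped FBS. Exposure: compounds plus 1nM 17-beta-estradiol, 16 hr, 37C.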

Experiment [12] concerns the target Estrogen receptor (Homo sapiens) (UniProt P03372). Nature of the experiment: qHTS assay to identify small molecule agonists of the estrogen receptor alpha (ER-alpha) signaling pathway in the presence of an antagonist (AID 1259383; calls by dose curve; further: nearly all actives have a fitted effect of over 15% in size; further: potency means the concentration at half of the fitted maximal effect; on activation: top concentration of the series differs between compounds). The method in brief:
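Quantitative HTS confirmation: compounds titrated at 15 concentrations onto estrogen-deprived VM7Luc4E2 cells carrying a four-ERE luciferase construct, with ICI-182,780 present at 10.0nM final. Signal is luminescence after 22hr exposure.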

Experiment [13] concerns the target Progesterone receptor (Homo sapiens) (UniProt P06401). Nature of the experiment: qHTS assay to identify small molecule agonists of the progesterone receptor (PR) signaling pathway (AID 1346784; calls by dose curve; further: nearly all actives have a fitted effect of over 30% in size). The method, boiled down: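 The screen uses PR-UAS-bla HEK 293T cells in charcoal-stripped serum (2%). Compounds are applied for 16 hr at 37C after a 6 hr pre-incubation, and reporter activity is detected with a FRET beta-lactamase substrate after 2 hr at room temperature.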

The target of experiment [14] is Estrogen receptor beta (Homo sapiens) (UniProt Q92731). Nature of the experiment: qHTS assay to identify small molecule agonists of the estrogen receptor beta (ER-beta) signaling pathway (AID 1259377; active means well fitted activation curve with a large enough effect in the signal ratio in the repeat runs, not every such curve was filed as active; the % refers to the signal ratio). The method, boiled down:
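Measured by fluorescence intensity from a B/G FRET beta-lactamase substrate (2 h, room temperature) in ER-beta-UAS-bla HEK293T cells treated with DMSO-dissolved compounds for 16 hr at 37C and 5% CO2.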

A short description of experiment [15]: qHTS assay to identify small molecule agonists of the estrogen receptor alpha (ER-alpha) signaling pathway in the presence of an antagonist - cell viability counter screen (AID 1259386).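 Further: cells exposed to compounds for 22 h at 37 °C before the viability read; nearly all actives have a fitted effect of over 30% in size.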 Further: potency means the concentration at half of the fitted maximal effect. The method in brief: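 The test measures whether compounds kill ER-alpha reporter cells (VM7Luc4E2) under antagonist co-treatment (ICI-182,780, 10.0nM). Fluorescence from CellTiter-Fluor is read after a 22hr exposure.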

A short description of experiment [16]: qHTS assay to identify small molecule agonists or antagonists of the thyroid stimulating hormone receptor (TSHR) signaling pathway - wild type cell line counter screen (AID 1259384; calls by dose curve). The method, boiled down:
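Wild-type HEK293 cells were plated 18 h at 37 C/5% CO2, pin-dosed with compound plus Ro20-1724 medium, held 30 min at room temperature, then given cAMP-d2 and anti-cAMP-cryptate; fluorescence was read after 1 h. Fifteen concentrations, triplicate.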

The target of experiment [17] is Thyrotropin receptor (Homo sapiens) (UniProt P16473). In words: qHTS assay to identify small molecule antagonists of the thyroid stimulating hormone receptor (TSHR) signaling pathway (AID 1259385; calls by dose curve; further: nearly all actives have a fitted effect of over 20% in size). The method, boiled down:
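TSHR-HEK293 cells were plated and held 18 h at 37C/5% CO2, then given compound plus Ro20-1724 and stimulated with TSH at 1.5 ng/mL final. After 30 min at room temperature, cAMP was detected with cAMP-d2/anti-cAMP-cryptate (1 h) by fluorescence.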

For experiment [18], the target named is Estrogen receptor beta (Homo sapiens) (UniProt Q92731). In words: qHTS assay to identify small molecule antagonists of the estrogen receptor beta (ER-beta) signaling pathway (AID 1259378; active means well fitted inhibition curve with a large enough effect in the signal ratio in the repeat runs, not every such curve was filed as active; the % refers to the signal ratio). The method in brief: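 ER-beta-UAS-bla HEK293T (GripTite) cells in 2% charcoal-stripped FBS medium were preincubated 6 hr at 37C, dosed with compound, then stimulated with 1 nM E2 (final) for 16 hr; beta-lactamase reporter read by B/G FRET fluorescence after 2 hr substrate loading.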
Sequence of Estrogen receptor beta (Homo sapiens) (Q92731 whole entry, looked up): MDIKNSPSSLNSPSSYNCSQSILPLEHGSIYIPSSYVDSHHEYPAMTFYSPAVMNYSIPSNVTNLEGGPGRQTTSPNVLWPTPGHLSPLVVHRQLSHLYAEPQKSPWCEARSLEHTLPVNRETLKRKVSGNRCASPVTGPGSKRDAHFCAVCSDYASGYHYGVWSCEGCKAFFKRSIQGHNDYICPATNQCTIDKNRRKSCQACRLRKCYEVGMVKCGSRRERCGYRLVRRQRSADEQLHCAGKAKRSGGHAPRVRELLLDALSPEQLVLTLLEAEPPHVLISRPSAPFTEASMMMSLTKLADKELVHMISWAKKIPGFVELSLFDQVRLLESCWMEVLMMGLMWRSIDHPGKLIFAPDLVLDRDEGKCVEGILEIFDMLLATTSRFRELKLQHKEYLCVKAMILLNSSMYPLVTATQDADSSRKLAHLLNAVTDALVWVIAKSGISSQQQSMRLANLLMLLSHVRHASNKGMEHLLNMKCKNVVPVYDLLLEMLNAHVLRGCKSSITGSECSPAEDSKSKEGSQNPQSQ

Values joined by “and” are separate entries in the source; they are usually repeats but may differ in a detail not shown here. Identical values can stand only once. Results filed as inconclusive are left out. A structure can be active in one record and inactive in another. Active and inactive are the calls of the source. Unless noted, the call rests on the fitted dose curve; in most records, active means well fitted curve in the direction sought with a large enough effect in the repeat runs; inconclusive means weak or mixed curves; inactive means no such curve, though single readings can be large; an effect the other way counts as inactive or inconclusive.

Sequence of Thyrotropin receptor (Homo sapiens) (P16473 whole entry, looked up): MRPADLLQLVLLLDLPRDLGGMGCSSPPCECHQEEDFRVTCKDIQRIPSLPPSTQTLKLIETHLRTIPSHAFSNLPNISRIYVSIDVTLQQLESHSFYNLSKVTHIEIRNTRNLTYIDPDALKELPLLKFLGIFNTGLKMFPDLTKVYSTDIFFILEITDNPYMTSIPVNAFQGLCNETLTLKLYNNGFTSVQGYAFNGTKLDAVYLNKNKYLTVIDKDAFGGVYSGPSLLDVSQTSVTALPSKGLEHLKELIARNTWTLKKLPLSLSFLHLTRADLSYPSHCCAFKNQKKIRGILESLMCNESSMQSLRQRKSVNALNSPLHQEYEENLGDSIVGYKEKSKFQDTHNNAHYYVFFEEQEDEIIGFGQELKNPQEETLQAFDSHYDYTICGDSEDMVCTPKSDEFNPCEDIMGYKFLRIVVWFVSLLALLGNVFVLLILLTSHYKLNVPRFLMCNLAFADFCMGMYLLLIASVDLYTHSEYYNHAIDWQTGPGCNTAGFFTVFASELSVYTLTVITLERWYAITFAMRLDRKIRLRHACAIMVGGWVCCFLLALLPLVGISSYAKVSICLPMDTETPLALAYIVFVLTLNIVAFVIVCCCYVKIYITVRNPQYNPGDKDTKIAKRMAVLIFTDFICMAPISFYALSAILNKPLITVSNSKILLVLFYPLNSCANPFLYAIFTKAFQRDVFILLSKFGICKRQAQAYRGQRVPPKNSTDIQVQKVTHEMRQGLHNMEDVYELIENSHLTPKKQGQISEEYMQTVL
Sequence of Progesterone receptor (Homo sapiens) (P06401 whole entry, looked up): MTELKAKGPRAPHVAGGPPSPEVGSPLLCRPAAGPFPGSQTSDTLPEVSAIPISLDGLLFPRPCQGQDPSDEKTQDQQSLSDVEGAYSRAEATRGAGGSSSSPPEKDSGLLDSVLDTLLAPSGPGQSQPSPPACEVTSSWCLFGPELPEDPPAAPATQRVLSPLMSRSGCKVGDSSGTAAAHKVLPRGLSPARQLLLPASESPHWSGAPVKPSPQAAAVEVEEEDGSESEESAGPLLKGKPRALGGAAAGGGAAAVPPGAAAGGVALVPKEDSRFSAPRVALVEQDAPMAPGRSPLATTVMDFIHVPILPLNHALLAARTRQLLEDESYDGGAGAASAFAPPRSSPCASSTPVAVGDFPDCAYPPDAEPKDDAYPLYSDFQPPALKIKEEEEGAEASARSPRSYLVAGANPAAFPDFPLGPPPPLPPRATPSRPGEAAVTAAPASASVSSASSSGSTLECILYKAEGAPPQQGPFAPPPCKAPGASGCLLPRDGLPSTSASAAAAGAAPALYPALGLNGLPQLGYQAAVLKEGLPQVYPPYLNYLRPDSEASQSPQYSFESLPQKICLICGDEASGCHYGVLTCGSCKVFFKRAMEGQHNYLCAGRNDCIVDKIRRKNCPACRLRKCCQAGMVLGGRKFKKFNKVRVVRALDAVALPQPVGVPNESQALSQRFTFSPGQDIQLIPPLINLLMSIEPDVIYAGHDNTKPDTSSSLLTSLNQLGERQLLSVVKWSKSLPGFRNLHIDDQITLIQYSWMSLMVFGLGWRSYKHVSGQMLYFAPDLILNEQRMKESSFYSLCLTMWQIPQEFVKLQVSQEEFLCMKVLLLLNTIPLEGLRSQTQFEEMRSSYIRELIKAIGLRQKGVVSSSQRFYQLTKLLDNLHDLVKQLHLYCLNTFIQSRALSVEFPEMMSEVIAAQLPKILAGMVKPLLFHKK
Sequence of Estrogen receptor (Homo sapiens) (P03372 whole entry, looked up): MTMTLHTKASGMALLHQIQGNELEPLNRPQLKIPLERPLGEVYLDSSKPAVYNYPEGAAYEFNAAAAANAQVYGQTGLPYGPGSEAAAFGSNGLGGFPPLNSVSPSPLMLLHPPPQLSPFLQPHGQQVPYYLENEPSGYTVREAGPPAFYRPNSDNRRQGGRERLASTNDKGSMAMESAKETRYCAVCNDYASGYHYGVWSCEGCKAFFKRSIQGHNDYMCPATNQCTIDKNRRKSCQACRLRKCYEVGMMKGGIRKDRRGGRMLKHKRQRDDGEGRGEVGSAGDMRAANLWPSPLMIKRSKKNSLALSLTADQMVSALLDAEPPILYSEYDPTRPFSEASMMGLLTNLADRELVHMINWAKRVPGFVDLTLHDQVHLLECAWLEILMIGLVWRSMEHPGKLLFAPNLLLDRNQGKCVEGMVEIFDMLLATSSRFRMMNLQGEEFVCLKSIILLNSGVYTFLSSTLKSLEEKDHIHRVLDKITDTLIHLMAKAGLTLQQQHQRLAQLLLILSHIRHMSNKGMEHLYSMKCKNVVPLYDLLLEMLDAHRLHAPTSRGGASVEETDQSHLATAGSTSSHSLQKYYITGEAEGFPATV

With `NC(N)=Nc1nc(CSCC/C(N)=N/S(N)(=O)=O)cs1`, the Potency entry in experiment [1], in experiment [2], in experiment [3], in [4], in [5] and in experiment [6] was “inactive” in each case. For the same compound, the Potency result in experiment [7], in experiment [8], in experiment [9], in experiment [10], in experiment [11] and in experiment [12] was “inactive” each time. Besides, the Potency result in experiment [13] was “inactive”.

In the case of `O=C(O[C@@H]1Cc2c(O)cc(O)cc2O[C@@H]1c1cc(O)c(O)c(O)c1)c1cc(O)c(O)c(O)c1`, the Potency entry in experiment [1], in experiment [3], in [4], in experiment [7], in experiment [10] and in experiment [11] was “inactive” each time. Further, the Potency result in experiment [12] and in [13] was “inactive” throughout. In addition, the Potency is 27.4 µM (active) and 26.3 µM (active) in experiment [5]; 23.4 µM (active) in experiment [6]; 27.4 µM (active) in [8]; 54.6 µM (active) in [9]; 54.6 µM (active) and 46.8 µM (active) in experiment [15]. In experiment [14], the call was inactive.

Consider `O=C(O)CP(=O)(O)O`, for which the Potency result in [1], in experiment [2], in [4], in [5], in experiment [6] and in experiment [7] was “inactive” each time. The Potency result in experiment [8], in experiment [9], in experiment [10], in [11], in [12] and in experiment [16] was “inactive” throughout. Besides, the Potency result in experiment [17], in [15] and in [13] was “inactive” each time.

Consider `CC(C)CCCCCCc1ccc(O)cc1`, for which the Potency is 5.54 µM (active) and inactive in experiment [1]; 62.2 µM (active) in [5]; 55.4 µM (active) and inactive in experiment [6]; 24.8 µM (active) and inactive in [8]; 27.8 µM (active) and inactive in [9]; 3.92 µM (active) and 61.1 µM (active) in experiment [10]. The Potency in experiment [11] was 5.54 µM (active) and inactive; in [12] it was 15.6 µM (active) and 27.3 µM (active); in experiment [15] it was 27.8 µM (active) and inactive. For the same compound, the Potency result in experiment [2] and in experiment [7] was “inactive” each time. Besides, the call in experiment [14] was inactive.

For the compound `CCn1c2ccccc2c2cc(N)ccc21`, the Potency entry in experiment [1], in experiment [4], in experiment [5], in experiment [6], in experiment [7] and in experiment [18] was “inactive” in each case. For the same compound, the Potency entry in experiment [11], in [12], in [16], in experiment [17], in experiment [15] and in [13] was “inactive” throughout. Further, the Potency result in experiment [3] was “inactive and 27.3 µM (active)”; in experiment [8], 15.2 µM (active) and inactive; in experiment [10], 17.1 µM (active) and 15.4 µM (active). Moreover, the outcome in experiment [14] was inactive.

Turning to `O=C1OC2(c3ccc(O)cc3Oc3cc(O)ccc32)c2ccccc21`, the Potency entry in experiment [1], in experiment [2], in [4], in experiment [7], in [8] and in experiment [10] was “inactive” throughout. The Potency result in experiment [11], in experiment [12], in experiment [16] and in experiment [17] was “inactive” each time.

Consider `CCC[C@H](N[C@@H](C)C(=O)N1[C@H](C(=O)O)C[C@@H]2CCCC[C@@H]21)C(=O)OCC`, for which the Potency result in experiment [1], in experiment [2], in experiment [3], in [4], in [5] and in [6] was “inactive” each time. The Potency result in [7], in experiment [8], in experiment [10], in [11], in experiment [12] and in experiment [16] was “inactive” throughout. In addition, the Potency entry in experiment [17] and in experiment [13] was “inactive” each time.
